Screening results deposited in PubChem BioAssay by National Center for Advancing Translational Sciences (NCATS).
KB-3-1 cytotox: qHTS assay for MDR1-selective chemotherapeutics: Primary screen using the parental adenocarcinoma cell KB-3-1 | Potency, µM (series often up to 46.1 µM), actives largely listed as cytotoxic | 1.4% of 400,000 active | AID 1347075, 2019 | KB-3-1 viability, CellTiter-Glo ATP luminescence, 72 h; note: nearly all actives have a fitted effect of over 60% in size
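Parental KB-3-1 adenocarcinoma cells in phenol-red-free DMEM with 10% FBS were pin-treated with compounds at several concentrations, incubated 72 h at 37 °C, and viability read by CellTiter-Glo luminescence; concentration-effect curves were fitted after normalization.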
HT1080 IDH1KD tx: qHTS for induction of synthetic lethality in tumor cells producing 2HG: qHTS for the HT-1080-IDH1KD cell line | 2% of 360,000 active | Potency, µM (top dose mostly 46.1 µM), actives largely listed as cytotoxic | HT-1080 IDH1 knockdown viability, ATP luminescence, 48 h
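Assay cells: HT-1080 with IDH1 knockdown, 750 per well, RPMI/5% FBS. Exposure: 48 h at 37 °C following 2 h pre-incubation. Read: CellTiter-Glo luminescence; fitted concentration-response, curve class assigned.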
HT1080NT lethal: qHTS for induction of synthetic lethality in tumor cells producing 2HG: qHTS for the HT-1080-NT fibrosarcoma cell line; HT-1080-NT fibrosarcoma viability, CellTiter-Glo ATP luminescence, 48 h; Potency, µM (top dose mostly 46.1 µM), actives largely listed as cytotoxic; 1.6% of 360,000 active; AID 686970, 2013;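 note: NT is the 2HG producing partner of a matched IDH1 knockdown line; nearly all actives have a fitted effect of over 55% in size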
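Luminescent CellTiter-Glo readout after 48 hours of compound exposure at 37 degrees C defined viability of HT-1080-NT cells. Activity was normalized to DMSO wells and cell-free media wells; concentration-response curves were fitted and assigned curve classes.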
KB-V1 cytotox: qHTS assay for MDR1-selective chemotherapeutics: Primary screen using the drug-selected MDR subline cells KB-V1; Potency, µM (highest dose often 46.1 µM), hits mostly cytotoxic; 3.4% of 400,000 active; KB-V1 MDR cells viability, CellTiter-Glo, 72 h; note: nearly all actives have a fitted effect of over 60% in size
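Compound-treated KB-V1 multidrug-resistant cells, 72 h, 37 degrees C; viability by CellTiter-Glo. Fitted qHTS curves give the values.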
Numbers stand for hits; - = inactive; ? = inconclusive; . = no result given; [ ] = remark or other dose. A selection: hits, their analogues and other compounds. The true share with any hit is near 5.7%. Calls come from the whole dose curve; as a rule, active = well fitted curve in the direction sought with a large enough effect; inconclusive = small, poorly fitted or top-dose-only effect, or another doubt; inactive = no such curve, though single readings can be large; an effect the other way counts as inactive or inconclusive.

SMILES	KB-3-1 cytotox	HT1080 IDH1KD tx	HT1080NT lethal	KB-V1 cytotox
CCc1ccc(C2c3[nH]c4ccccc4c3CCN2C(=O)CN2CCN(CC)CC2)cc1 (configuration not stated)	?	?	23µM	-
CCOC(=O)C1CCCN(CCC(=O)Nc2ccc(OC)cc2OC)C1 (configuration not stated)	-	.	.	-
COc1ccc(OC)c(Nc2c3ccccc3nc3ccccc23)c1	11.6µM	4.61µM	5.8µM	20.6µM
OC[C@@H]1[C@@H](c2ccccc2)C(c2cccc(Cl)c2)=NN1c1ccccc1	?	?	12µM	?
Cc1cc(NC(=O)CCS(=O)(=O)c2nc(-c3ccccc3)cc(C(F)(F)F)n2)no1	?	-[9.24 µM]	?	-
CCOC(=O)C1=C[C@@H](C(C)C)N(S(=O)(=O)c2ccc([N+](=O)[O-])cc2)[C@H]1c1ccccc1	12µM	-	-	?
Clc1ccc(-c2noc(CSc3nnc(-c4ccncc4)n3-c3ccccc3)n2)cc1	-	?	?	2.6µM
COc1cc(NC(=O)c2cc(-c3ccccc3Cl)on2)cc(OC)c1OC	6.51µM	?	?	?
O=C(N/N=C/c1ccc(OCc2ccc(F)cc2)cc1)c1ccccc1	-	-	-	-
COc1cc(OC)c(NC(=O)Nc2c(C)n(C)n(-c3ccccc3)c2=O)cc1Cl	-	.	.	-
COc1ccc(Cc2nnc(NC(=O)c3ccccc3)s2)cc1OC	-	-	-	-
Brc1ccc(CN2CCN(Cc3c[nH]c4ccccc34)CC2)cc1	?	20.6µM	23.1µM	?
CC(=O)c1ccc(NC(=O)c2cc(-c3ccc(C)s3)nc3ccccc23)cc1	-	.	.	-
Cc1c(C(=O)NCc2ccccc2Cl)sc2ncnc(N(C)C3CCCCC3)c12	21µM	.	.	?
CS(=O)(=O)c1ccc(C(=O)OCC(=O)Nc2ccc(OC(F)(F)F)cc2)cc1[N+](=O)[O-]	?	.	.	-
COC(=O)[C@@]12C[C@@H](CC(=O)NCc3cccc(C(F)(F)F)c3)C(=O)N(Cc3cccc4ccccc34)C1=CCC(C)(C)C2	-	?	?	?
Cc1cc2c(cc1C)CSC(c1ccc3ccccc3c1O)SC2	-	?	?	-
NC(=O)c1ccc(Cn2c(C(=O)c3ccc(Cl)cc3)c3ccccc3[n+]2[O-])cc1	-	-	-	-
CCN(CC)C(=O)c1oc2ccc(S(=O)(=O)N3CC(C)CC(C)C3)cc2c1C (configuration not stated)	-	?	?	?
Cc1ccc(NNC(=O)C(O)(c2cccc(C(F)(F)F)c2)c2cccc(C(F)(F)F)c2)cc1	16.4µM	7.31µM	7.31µM	?
O=C(NC(=S)Nc1ccc(Cl)cn1)C(c1ccccc1)c1ccccc1	18µM	-	-	?
Cc1ccc(NC(=O)Cn2nc(C(F)(F)F)c3c2CCCC3)cc1C	-	.	.	-
CC(=O)c1ccc(OCC(=O)c2cc(C)n(-c3ccc4c(c3)OCO4)c2C)cc1	?	?	-	8.2µM
Clc1ccc(-c2nnnn2-c2ccc(Cl)cc2)cc1	?	-	?	-
CN(C(=S)NC(=O)c1ccccc1Br)C1CCCCC1	-	2.24µM	1.58µM	?
SMILES	KB-3-1 cytotox	HT1080 IDH1KD tx	HT1080NT lethal	KB-V1 cytotox
CN(c1ccccc1)S(=O)(=O)c1cccc(NC(=O)COc2cccc([N+](=O)[O-])c2)c1	-	-	-	18.4µM
COCCn1c(C)cc(C(=O)COC(=O)c2[nH]c(C)c(C(C)=O)c2C)c1C	?	?	-	4.1µM
Cc1ccc(Nc2ncc(C(=O)NCCCN3CCN(C)CC3)c3ccccc23)cc1Cl	-	25.9µM	16.4µM	?
CCS(=O)(=O)n1nc(-c2ccco2)nc1NCc1ccc(C(C)C)cc1	-	.	.	?
CCOC(=O)c1c(C)oc2c1c(C(c1cccnc1)N1CCCCC1)c(O)c1ccccc12 (configuration not stated)	-	-	-	-
CCOC(=O)c1c(-c2ccccc2)oc2ccc(OCC(O)CNCCN(C)C)cc12 (configuration not stated)	?	13µM	18µM	?
O=C(Nc1ccc2c(c1)OCO2)c1ccc(N2CCCC2)c([N+](=O)[O-])c1	-	-	-	23µM
CN(C)CCNC(=O)C1(C)Cc2c(-c3cccc(C(F)(F)F)c3)ccnc2O1 (configuration not stated)	-	?	?	-
CCc1ccccc1Nc1nc2cc(Cl)c(Cl)cc2nc1-n1nc(C)cc1C	-	.	.	-
CCOc1ccc(NC(=O)c2cc3n(n2)C(C(F)(F)F)CC(c2ccco2)N3)cc1 (configuration not stated)	-	-	-	-
Cn1c(CNC(=O)CSc2nc(-c3ccccc3F)nc3cc(=O)[nH]n23)nc2ccccc21	-	.	.	?
Cc1cccc2c(C(=O)N3CCN(c4ccccc4)CC3)cc(-c3ccncc3)nc12	4.11µM	1.3µM	1.3µM	3.66µM
Fc1ccc(-[n+]2nc(Nc3ccccc3)sc2-c2c3ccccc3cc3ccccc23)cc1	-	23µM	21µM	?
C(=C\c1ccnc2ccccc12)/c1ccc(N(Cc2ccccc2)Cc2ccccc2)cc1	-	.	.	-
COc1cc(NC(=O)c2ccc(-c3c(C)noc3C)c3ccoc23)cc(OC)c1OC	?	?	-	5.8µM
CCOc1ccc(N(C)S(=O)(=O)c2cc(-c3cc(C)no3)ccc2OC)cc1	-	-	-	-
Cc1cc(N2C(=O)C3C4c5ccccc5C(c5ccccc54)C3C2=O)no1 (configuration not stated)	-	-	-	8.2µM
COc1ccc(CCNC(=O)c2nn(-c3ccc(C)cc3)c(=O)c3c2c2ccccc2n3C)cc1OC	-	.	.	-
COCCCn1c(SCc2nnc(-c3ccc(OC)c(OC)c3)o2)nc2ccccc2c1=O	-	?	?	?
CCN(CC)CCn1c(=N)n(CC(O)COc2ccccc2)c2ccccc21 (configuration not stated)	-	?	16µM	-
O=C(N/N=C/c1cc(Cl)cc([N+](=O)[O-])c1O)c1ccc2c(c1)OCO2	?	-	-	-
CCCCCc1c(-c2ccccc2F)ncn1CCc1ccccc1OC	?	?	?	18µM
COc1ccc(N2CCN(C(CNC(=O)CC(C)C)c3ccc4c(c3)OCO4)CC2)cc1 (configuration not stated)	-	.	.	-
O=C(Nc1cc(Cl)ccc1Cl)C1(c2cccs2)CCOCC1	-	.	.	-
C=CCSc1nnc(NC(=O)c2cccc(S(=O)(=O)N(C)c3ccccc3)c2)s1	-	-	-	16µM
O=C(Nc1ccc2ccccc2c1)Nc1nnc(Br)s1	?	.	.	-
CCc1ccc(-c2cc(C)no2)cc1S(=O)(=O)NCc1ccc(OC)cc1	3.3µM	.	.	3.7µM
O=C(N/C=N/OCc1ccc(Cl)cc1Cl)NOCc1ncc(C(F)(F)F)cc1Cl	?	25.9µM	?	-
